Structures are written as SMILES. Results filed as inconclusive are left out. Values without a mark were called inactive. Calls of active or inactive are those of the source. Calls come from the whole dose curve; as a rule, active = well fitted inhibition curve with a large enough effect; inconclusive = small, poorly fitted or top-dose-only effect; inactive = flat fitted curve, though single readings scatter.

Assay [1] deals with HaCat. The assay is described as follows: Cytotoxic Profiling of Annotated Libraries Using Quantitative High-Throughput Screening (AID 1296008). For max response: % is set by controls: 0 for no effect and ±100 for the full control effect. The settings on record: Five cell lines viability, CellTiter-Glo ATP luminescence, 48-72 h; max response: active compounds read low. A digest of the protocol:
(§1)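 Cytotoxicity was measured as CellTiter-Glo ATP luminescence, read after 10 min at room temperature. Compound treatment of the cells lasted 48 or 72 hr at 37 degrees Celsius in a qHTS format.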
(Cellular ATP, detected with luciferase, serves as a proxy for viable cell number.)

In assay [2] the test system is NIH3T3. The description is as above. As to conditions: Five cell lines viability, CellTiter-Glo ATP luminescence, 48-72 h; max response: active compounds read low. A digest of the protocol: as §1
Assay [3] concerns MCC-13. Briefly: qHTS assay to identify novel small-molecules to repurpose for Merkel cell carcinoma treatment (AID 1296009). The settings on record: MCC and control cell lines, CellTiter-Glo viability, 72 h; series mostly up to 46 µM. Put shortly:
(§2)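 Cell viability measured by CellTiter-Glo following 72 hr compound treatment at 37 degree celsius, with NPC and MIPE libraries tested in 8- and 11-point concentration series.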

Assay [4] concerns MCC-26. The assay is described as above. The settings on record: MCC and control cell lines, CellTiter-Glo viability, 72 h; series mostly up to 46 µM. Put shortly:
as §2

The subject of assay [5] is HACAT. The assay is described as above. The settings on record: MCC and control cell lines, CellTiter-Glo viability, 72 h; at 44.8 µM (top of the series) unless noted. A digest of the protocol: as §2
Assay [6] concerns KB-3-1. The assay is described as follows: Cytotoxic Profiling of Annotated Libraries Using Quantitative High-Throughput Screening (AID 1296008). For max response: % is set by controls: 0 for no effect and ±100 for the full control effect. As to conditions: Five cell lines viability, CellTiter-Glo ATP luminescence, 48-72 h; max response: active compounds read low. Put shortly:
as §1

Assay [7] deals with HEK293. The description is as above. As to conditions: Five cell lines viability, CellTiter-Glo ATP luminescence, 48-72 h; max response: active compounds read low. Put shortly:
as §1

Assay [8] relates to P93_24. Briefly: qHTS profiling for inhibitors of Plasmodium falciparum proliferation (AID 504749). The settings on record: P. falciparum in erythrocytes, SYBR Green DNA, 72 h; series mostly up to 28.7 µM. Put shortly:
(§3)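 In a 72 h erythrocytic culture (37 C, humidified, 5% CO2) at 2.5% hematocrit and 0.3% starting parasitemia, compounds were tested; SYBR Green I in detergent lysis buffer stained parasite DNA overnight.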
In general terms: In qHTS, concentration-response curves come from the screen itself.

Assay [9] has as its system P94_40. The description is as above. As to conditions: P. falciparum in erythrocytes, SYBR Green DNA, 72 h; series mostly up to 28.7 µM. A digest of the protocol:
as §3

Assay [10] has as its system PAD. The description is as above. As to conditions: P. falciparum in erythrocytes, SYBR Green DNA, 72 h; series mostly up to 28.7 µM. Put shortly:
as §3

Assay [11] deals with PC26. The assay is described as above. The settings on record: P. falciparum in erythrocytes, SYBR Green DNA, 72 h; series mostly up to 28.7 µM. Put shortly:
as §3

In assay [12] the test system is PC49. The assay is described as above. As to conditions: P. falciparum in erythrocytes, SYBR Green DNA, 72 h; series mostly up to 28.7 µM. Put shortly:
as §3

For assay [13], the system named is SC27B. Described as above. As to conditions: P. falciparum in erythrocytes, SYBR Green DNA, 72 h; series mostly up to 28.7 µM. A digest of the protocol:
as §3

Assay [14] relates to TAB109. Described as above. The settings on record: P. falciparum in erythrocytes, SYBR Green DNA, 72 h; series mostly up to 28.7 µM. Put shortly: as §3
Assay [15] relates to TAB113. The description is as above. The settings on record: P. falciparum in erythrocytes, SYBR Green DNA, 72 h; series mostly up to 28.7 µM. A digest of the protocol:
as §3

In assay [16] the test system is TAB165. The assay is described as above. As to conditions: P. falciparum in erythrocytes, SYBR Green DNA, 72 h; series mostly up to 28.7 µM. Put shortly:
as §3

For assay [17], the system named is W2. The description is as above. The settings on record: P. falciparum in erythrocytes, SYBR Green DNA, 72 h; series mostly up to 28.7 µM. A digest of the protocol:
as §3
Note: nearly all actives have a fitted effect of over 60% in size.
Potency is the fitted concentration of half-maximal effect.

`COc1c(C)c2c(c(O)c1CC=C(C)CCC(=O)O)C(=O)OC2`: in [1], the max response was -8.02%. The Potency in assay [2] was 3.72 µM (active).
Turning to `CC(C)c1c(C(=O)Nc2ccccc2)c(-c2ccccc2)c(-c2ccc(F)cc2)n1CC[C@H](O)C[C@@H](O)CC(=O)O`, the Potency in assay [1] is 20.9 µM (active). Also, the max response in assay [2] is -10.9%. In addition, the Potency entry in assay [3] and in assay [4] was “inactive” throughout.
Consider `CC1=C[C@@H]2[C@@H]([C@@H](O)C[C@@]3(C)[C@H]2C[C@@H](C)[C@]3(O)C(=O)CO)[C@@]2(C)Cc3cnn(-c4ccccc4)c3C=C12`, for which the Potency in [1] is 20.6 µM (active); in assay [2] it was 14.6 µM (active). In addition, the Potency entry in assay [3] and in assay [4] was “inactive” throughout.
On to `O=C(C=Cc1ccc(O)cc1)c1ccc(O)cc1O`, for which the compound was called inactive in [1] and in assay [5]. The max response in assay [2] was -8.95%. The Potency entry in assay [3] and in assay [4] was “inactive” each time.
Consider `CON(C)C(=O)N1N=C(c2cc(F)ccc2F)S[C@]1(CCCN)c1ccccc1`, for which the max response was -26.8% in assay [1] and -18.9% in [2]. Moreover, the figures for the Potency in assay [6] and in assay [3] were 0.8 nM (active) and 9.3 nM (active), respectively.
For `CCc1cc(-c2n[nH]c(C)c2-c2ccc3c(c2)OCCO3)c(O)cc1O`, the figures for the Potency in assay [1] and in [2] were 7.43 µM (active) and 8.33 µM (active), respectively.
Turning to `CN(C)S(=O)(=O)c1ccc2c(c1)C(=Cc1cc3c([nH]1)CCCC3)C(=O)N2`, the max response in [6] is -0.966%. In addition, the Potency result in [3] and in assay [4] was “inactive” in each case.
Regarding `CC1(C)C(N(O)C(=O)Nc2ccc(Cl)cc2)N(c2ccc(Cl)cc2)C(=O)N1CC(=O)NN=CC=Cc1ccc([N+](=O)[O-])o1` (stereo not given), the Potency result in assay [3] and in assay [4] was “inactive” each time.
Consider `O=C(O)Cc1cccc(OCCCN(Cc2cccc(C(F)(F)F)c2Cl)CC(c2ccccc2)c2ccccc2)c1`, for which the Potency in assay [7] is 16.6 µM (active); in [4] it was 26.4 µM (active).
For the compound `CCCCc1ccc(NS(=O)(=O)c2ccc(C)c(C(=O)N3CCN(c4cccc(C)c4C)CC3)c2)cc1`, the max response in assay [1] was -17%. For the same compound, the Potency result in [3] and in assay [4] was “inactive” in each case.
Take `O=C1CN2Cc3c(ccc(Cl)c3Cl)N=C2N1`: the max response in assay [1] was -28.5%. In addition, the Potency result in assay [3] and in [4] was “inactive” throughout.
For `CN1CCc2c(n(Cc3ccc(C(=O)NO)cc3)c3ccccc23)C1`, the Potency result in [3] and in assay [4] was “inactive” each time.
Take `CC[C@H](C)n1cc(C)c2c(C(=O)NCc3c(C)cc(C)[nH]c3=O)cc(-c3ccc(N4CCNCC4)nc3)cc21`: the outcome in assay [1], in assay [2] and in assay [5] was inactive. The Potency entry in assay [3] and in assay [4] was “inactive” in each case.
For `Cc1ccc(NC(=O)c2cccc(N(C)C)c2)cc1NC(=O)c1ccc(O)cc1`, the outcome in assay [1] and in assay [5] was inactive. Also, the max response in assay [6] was 5.76%; in [2], 3.99%. For the same compound, in assay [3], the Potency entry was “inactive”.
With `Cc1[nH]c(C=C2C(=O)Nc3ccc(S(=O)(=O)N(C)c4cccc(Cl)c4)cc32)c(C)c1C(=O)N1CCN(C)CC1`, the max response in [1] is -0.347%. Moreover, the Potency in assay [2] is 9.35 µM (active).
On to `C=CCc1cccc(C=NNC(=O)CN2CCN(Cc3ccccc3)CC2)c1O`, for which the Potency in assay [7] was 13.2 µM (active). For the same compound, the Potency entry in assay [4] is “inactive”.
Consider `Clc1ccc(COC(Cn2ccnc2)c2ccc(Cl)cc2Cl)c(Cl)c1` (stereo not given), for which the Potency was 1.41 µM (active) in assay [8]; 2.82 µM (active) in assay [9]; 3.55 µM (active) in assay [10]; 2.56 µM (active) in [11]; 2.82 µM (active) in assay [13]; 3.98 µM (active) in assay [14]. The Potency in assay [15] was 3.16 µM (active); in assay [16] it was 1 µM (active); in [17] it was 2.28 µM (active). Besides, the call in [12] was inactive. Also, the Potency entry in assay [3] and in [4] was “inactive” throughout.
Consider `CN[C@@H]1CN(c2ccc3c(=O)c(C(=O)O)cn(-c4nccs4)c3n2)C[C@@H]1OC`, for which the Potency in assay [1] was 6.45 µM (active); in assay [2], 0.512 µM (active). Moreover, the Potency entry in assay [4] is “inactive”.

Values taken from PubChem BioAssay (NCATS).
